Results published in PubChem BioAssay (NCATS).
“And” between values parts separate entries of the source, which are not always exact repeats. Equal entries are not always repeated. Inconclusive results are not listed. The source made the active and inactive calls. Unless noted, calls follow the shape of the dose curve; as a rule, active = well fitted curve in the direction sought with a large enough effect; inconclusive = small, poorly fitted or top-dose-only effect, or another doubt; inactive = no such curve, though single readings can be large; an effect the other way counts as inactive or inconclusive.

Assays:
[1] = biological target: Glucocorticoid receptor (Homo sapiens) (UniProt P04150); assay: GR-GFP Redistribution (AID 450;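 active = compounds whose dose series gives a full or clear partial fitted curve of increased nuclear translocation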; also: potency is read from the fitted curve at half-maximal effect); details: U2OS GR-GFP nuclear translocation, laser cytometry, 2 h
[2] = biological target: Glucocorticoid receptor (Homo sapiens) (UniProt P04150); assay: GR-EFC Redistribution (AID 451; calls by dose curve; also: potency is read from the fitted curve at half-maximal effect); details: CHO-K1 GR-EFC translocation, beta-gal luminescence, 2 h
Summary of the method: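 Translocation of GR-ED fusion to nuclear EA restores b-gal, read by luminescence after 1 h room-temperature detection. Engineered CHO-K1 biosensor cells, 1,000/well, exposed 2 h at 37 C to titrations up to 46 uM final.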

[3] = biological target: Mitogen-activated protein kinase 10 (Mus musculus) (UniProt Q61831); assay: JNK3 AlphaScreen Assay (AID 530; active = well fitted curve in either direction with a large enough effect, not every such curve was filed as active;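 also: kinase came from lysate of stimulated human HepG2 cells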; also: potency is read from the fitted curve at half-maximal effect); details: JNK3 lysate, c-Jun phosphorylation; series mostly up to 57.1 µM
Summary of the method: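 Compound titrations were preincubated 15 minutes at room temperature with substrate, antibody and pre-activated JNK3-containing HepG2 lysate. Reactions were started with 10 uM ATP and stopped with EDTA-containing bead buffer for AlphaScreen detection.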

[4] = biological target: 3',5'-cyclic-AMP phosphodiesterase 4B (Homo sapiens) (UniProt Q07343); assay: qHTS Assay for Inhibitors of PDE-IV (AID 607; active = well fitted activation curve with a large enough effect in the main read-out, with a control signal flat, not every such curve was filed as active; also: % of control where 0% means no effect); details: HEK293 ACTOne CNG channel cells, membrane potential fluorescence; series mostly up to 22.9 µM
Summary of the method: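 The readout is membrane depolarisation from a cAMP-sensing CNG channel, detected with a potential dye at ex 535/em 590. Cells were HEK293-derived (endogenous PDE-IV) at 1000 cells/well, titrated up to 22.9 uM final.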

[5] = Cell Viability - N2a (AID 540); details: N2a mouse neuroblastoma cell viability; activity change, negative = cytotoxicity: at 92.2 µM (top of the series);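 also: cells exposed to compound for 40 h at 37 °C; plate controls were DMSO alone for no effect and tamoxifen control for full effect; nearly all actives have a fitted effect of over 45% in size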
Summary of the method: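 Luminescent ATP signal (CellTiter-Glo, 20 min at room temperature) served as the viability read-out after N2a cells were treated with compounds for 40 hours at 37 °C. Concentration-response data were fitted to the Hill equation for AC50.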

[6] = Cell Viability - HUV-EC-C (AID 542); details: HUV-EC-C endothelial cell viability, qHTS; series mostly up to 92.2 µM; also: % is scaled to controls: 0 for no effect and ±100 for the full control effect; nearly all actives have a fitted effect of over 35% in size
Summary of the method: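 qHTS cytotoxicity: HUV-EC-C, 1000 cells/well, 5 hr settle, compound 40 hr 37 °C, CellTiter-Glo, luminescence. AC50 via Hill equation.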

[7] = Cell Viability - H-4-II-E (AID 543); details: H-4-II-E rat hepatoma viability; series mostly up to 92.2 µM; also: % is scaled to controls: 0 for no effect and ±100 for the full control effect; nearly all actives have a fitted effect of over 35% in size
Summary of the method: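 Luminescent ATP signal (CellTiter-Glo) served as the viability read-out, with cytotoxicity seen as a concentration-dependent ATP drop. Cells were treated for 40 hours in complete medium. AC50 values derive from Hill-equation modelling.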

[8] = Cell Viability - SH-SY5Y (AID 544); details: SH-SY5Y neuroblastoma cell viability; viability change, negative = cytotoxic: at 92.2 µM (top of the series); also: nearly all actives have a fitted effect of over 55% in size; also: potency is read from the fitted curve at half-maximal effect
Summary of the method: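 Luminescent ATP read-out (CellTiter-Glo) measures loss of viable SH-SY5Y neuroblastoma cells after 40 hr compound exposure at 37 °C. AC50 values derive from standard Hill modelling of qHTS concentration-response data.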

[9] = Cell Viability - Renal Proximal Tubule (AID 545); details: renal proximal tubule cells viability, primary cells of rat origin; activity change, negative = cytotoxicity: at 91.7 µM (top of the series); also: nearly all actives have a fitted effect of over 40% in size
Summary of the method: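 Rat kidney proximal tubule cells, freshly isolated; 1000 cells/well, 5 hr settle, compound 40 hr 37 °C. CellTiter-Glo 20 min RT, luminescence read. AC50 by standard Hill fit.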

[10] = Cell Viability - Mesenchymal (AID 546); details: mesenchymal cells viability, qHTS; activity change, negative = cytotoxicity: at 91.7 µM (top of the series);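 also: cells exposed to compound for 40 hours before reading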
Summary of the method: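 AC50 values reflect the drop in intracellular ATP in a human kidney mesenchymal line derived from normal glomeruli. Treatment lasts 40 hr at 37 °C in complete medium, and the signal comes from CellTiter-Glo luminescence.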

[11] = Cellular Toxicity (caspase-3) HepG2 (AID 654); details: HepG2 caspase-3 activation, luminescence; series mostly up to 92.2 µM;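 also: cells exposed to compound for 16 hours before reading; 0% = DMSO alone and 100% = caspase signal from 100 µM tamoxifen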
Summary of the method: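 Cells plated 5 hr at 37 °C, compound added, incubated 16 hr at 37 °C. Caspase-Glo 3/7 reagent followed, 20 min at room temperature, then luminescence read. Activation scored as signal increase; AC50 from Hill fit.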

[12] = Cellular Toxicity (caspase-3) Jurkat (AID 655); details: Jurkat caspase-3 activation, luminescence; series mostly up to 92.2 µM;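 also: cells exposed to compound for 16 h at 37 °C before reading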
Summary of the method: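 Luminescent caspase-3/7 readout (aminoluciferin substrate cleavage) in human T-cell leukemia Jurkat cells after 16 hr compound exposure. Concentration-response normalized to DMSO and 100 uM tamoxifen; AC50 by standard Hill equation.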

[13] = Cellular Toxicity (caspase-3) HUV-EC-C (AID 656); details: HUV-EC-C cells, caspase-3 activation (apoptosis), vehicle = 0, 100 µM tamoxifen = 100%; series mostly up to 92.2 µM
Summary of the method: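 Luminescent caspase-3/7 activation (aminoluciferin substrate cleavage) in HUV-EC-C cells after 16 hr compound exposure, 37°C. Signal normalized to DMSO basal and 100 uM tamoxifen as 100%; AC50 from concentration-response fitted with the Hill equation.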

[14] = Cellular Toxicity (caspase-3) SHSY5Y (AID 657); details: SH-SY5Y caspase-3 activation, DMSO zero, 10 µM staurosporine = 100%; series mostly up to 91.7 µM;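 also: cells exposed to compound for 16 hours at 37 °C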
Summary of the method: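 Luminescent caspase-3/7 readout (aminoluciferin release) in SH-SY5Y cells after 16 h compound exposure in complete medium. Activity scaled between DMSO basal and 10 uM staurosporine as 100%; concentration-response fitted to Hill equation for AC50.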

[15] = Cellular Toxicity (caspase-3) BJ (AID 658); details: BJ fibroblasts, luminescence, normalized: DMSO 0%, staurosporine 100%; series mostly up to 91.7 µM
Summary of the method: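 Readout: Caspase-Glo 3/7 luminescence increase in BJ cells after 16 hr treatment at 37 °C. Staurosporine and tamoxifen served as positive controls; AC50 values came from Hill modelling of data normalized to DMSO and 10 uM staurosporine.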

[16] = Cellular Toxicity (caspase-3) MRC-5 (AID 659); details: MRC-5 cells, luminescence, normalized: DMSO 0%, 10 µM staurosporine 100%; series mostly up to 91.7 µM
Summary of the method: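 Concentration-dependent caspase 3/7 activation is measured in human normal lung fibroblasts (MRC-5) following 16-hour treatment. AC50 values come from standard Hill-equation modeling of luminescence normalized to DMSO and 10 uM staurosporine.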

[17] = Cellular Toxicity (caspase-3) Mesangial (AID 660); details: mesangial cells; Potency: caspase-3 activation; series mostly up to 91.7 µM;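 also: combined caspase 3 and 7 activity read by Caspase-Glo luminescence; cells exposed to compound for 16 h before the caspase read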
Summary of the method: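 Mesangial cells, 1000/well, 5 h settle at 37 °C; compound 16 h, 37 °C; Caspase-Glo 3/7 reagent 20 min RT; luminescence. Norm.: DMSO = 0%, tamoxifen 100 uM = 100%. AC50, Hill fit.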

[18] = Cellular Toxicity (caspase-3) SK-N-SH (AID 661); details: SK-N-SH caspase-3 activation, qHTS; series mostly up to 91.7 µM
Summary of the method: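 Human neuroblastoma SK-N-SH, 1500 cells/well, 5 hr pre-incubation, then compound 16 hr, 37 °C. Caspase-Glo 3/7 reagent, 1 hr RT, luminescence. Norm. to DMSO/10 uM staurosporine; Hill-fit AC50.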

[19] = Cellular Toxicity (caspase-3) H-4-II-E (AID 663); details: H-4-II-E rat hepatoma, scaled: DMSO 0%, 100 µM tamoxifen 100%; at 92.2 µM (top of the series);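 also: cells exposed to compound for 16 hr before readout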
Summary of the method: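 Apoptosis induction is scored as increased luminescence from caspase 3/7 substrate cleavage in rat hepatoma H-4-II-E cells exposed to compound for 16 hr. Activity is scaled between DMSO and 100 uM tamoxifen.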

[20] = Cellular Toxicity (caspase-3) Hek293 (AID 664); details: HEK293 caspase-3 activation, DMSO = 0%, 100 µM tamoxifen = 100%; at 92.2 µM (top of the series);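 also: cells exposed to compound for 16 h at 37 °C before readout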
Summary of the method: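 Cells plated, 5 hr at 37 °C; compounds added; 16 hr at 37 °C; Caspase-Glo 3/7 reagent, 20 min RT; luminescence read. Activation expressed relative to DMSO and 100 uM tamoxifen, AC50 by Hill model.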

Sequence of 3',5'-cyclic-AMP phosphodiesterase 4B (Homo sapiens) (Q07343 whole entry, looked up): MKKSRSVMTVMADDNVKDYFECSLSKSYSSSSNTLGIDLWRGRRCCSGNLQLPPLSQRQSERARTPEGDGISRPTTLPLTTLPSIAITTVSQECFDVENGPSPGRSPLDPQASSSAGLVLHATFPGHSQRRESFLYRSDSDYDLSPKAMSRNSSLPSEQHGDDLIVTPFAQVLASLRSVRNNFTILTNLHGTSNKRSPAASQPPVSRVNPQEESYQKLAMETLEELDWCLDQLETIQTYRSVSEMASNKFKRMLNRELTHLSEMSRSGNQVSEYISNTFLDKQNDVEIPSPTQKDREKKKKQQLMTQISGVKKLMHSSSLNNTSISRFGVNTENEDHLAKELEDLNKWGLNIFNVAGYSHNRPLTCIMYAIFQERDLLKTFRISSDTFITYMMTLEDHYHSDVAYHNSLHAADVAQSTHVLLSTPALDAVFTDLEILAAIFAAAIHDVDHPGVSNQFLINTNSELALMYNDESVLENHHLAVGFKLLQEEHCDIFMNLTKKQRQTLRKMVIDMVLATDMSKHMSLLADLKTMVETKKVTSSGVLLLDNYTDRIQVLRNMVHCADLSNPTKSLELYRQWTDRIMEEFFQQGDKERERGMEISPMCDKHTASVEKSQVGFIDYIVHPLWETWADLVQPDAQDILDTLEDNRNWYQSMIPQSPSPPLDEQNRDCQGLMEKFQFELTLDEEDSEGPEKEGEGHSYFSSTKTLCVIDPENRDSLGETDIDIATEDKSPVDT
Sequence of Glucocorticoid receptor (Homo sapiens) (P04150 whole entry, looked up, the tested form may be a part): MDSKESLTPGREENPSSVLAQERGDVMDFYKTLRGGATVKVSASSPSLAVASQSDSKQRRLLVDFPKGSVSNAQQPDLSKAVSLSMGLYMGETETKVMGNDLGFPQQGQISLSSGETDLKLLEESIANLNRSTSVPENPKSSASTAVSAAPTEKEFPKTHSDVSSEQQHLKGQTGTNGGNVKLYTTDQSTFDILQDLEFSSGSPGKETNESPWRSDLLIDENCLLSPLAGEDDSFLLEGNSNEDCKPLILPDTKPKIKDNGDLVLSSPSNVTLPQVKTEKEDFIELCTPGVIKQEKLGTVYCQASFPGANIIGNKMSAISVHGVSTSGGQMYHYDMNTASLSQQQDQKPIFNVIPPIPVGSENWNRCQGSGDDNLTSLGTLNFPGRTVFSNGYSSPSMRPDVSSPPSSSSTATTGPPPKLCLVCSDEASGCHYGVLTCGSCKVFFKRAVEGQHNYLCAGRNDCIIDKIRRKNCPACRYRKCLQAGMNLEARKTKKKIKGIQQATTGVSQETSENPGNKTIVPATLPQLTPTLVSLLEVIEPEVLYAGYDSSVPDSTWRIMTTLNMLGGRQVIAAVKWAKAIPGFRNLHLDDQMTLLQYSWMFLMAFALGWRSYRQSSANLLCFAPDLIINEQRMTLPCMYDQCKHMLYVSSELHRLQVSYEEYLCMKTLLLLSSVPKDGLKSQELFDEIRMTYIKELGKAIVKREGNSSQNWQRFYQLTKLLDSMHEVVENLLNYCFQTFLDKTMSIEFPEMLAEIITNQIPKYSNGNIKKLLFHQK

c1ccc(-c2ccccn2)nc1
inactive: Potency [1] > 46 µM | Potency [2] > 46 µM | Potency [3] | outcome [4]

N#C/C(=C\c1ccc(O)c(O)c1)C(=O)NCc1ccccc1
inactive: Potency [1] > 46 µM | Potency [2] > 46 µM | Potency [3] | outcome [4]

O=c1[nH]c2ccccc2n1CCCN1CCN(C(c2ccccc2)c2ccccc2)CC1
inactive: Potency [1] > 46 µM and > 20.6 µM

NCCSSCCN
inactive: Potency [1] > 46 µM | Potency [2] > 46 µM and > 9.22 µM | Potency [3] | outcome [4]

Nc1ccc(O)c(C(=O)O)c1
inactive: Potency [1] > 20.6 µM | Potency [2] > 20.6 µM | Potency [3] | Potency [5] | Potency [6] | Potency [7] | Potency [8] | activity change, negative = cytotoxicity [9] 10.5% | Potency [10] | outcome [4] | Potency [11] | Potency [12] | outcome [13] | outcome [14] | outcome [15] | outcome [16] | Potency [17] | Potency [18] | caspase-3 activation [19] -0.695% | caspase-3 activation [20] 0.369%

NC(=O)C(=O)O
inactive: Potency [1] > 46 µM | Potency [2] > 46 µM | Potency [3] | outcome [4]

C[N+]1(C)CCC(OC(=O)C(c2ccccc2)c2ccccc2)CC1
inactive: Potency [1] > 46 µM | Potency [2] > 46 µM | Potency [3] | outcome [4]

N#C/C(=C\c1ccc(O)c(O)c1)C(=O)NCCCc1ccccc1
inactive: Potency [1] > 46 µM and > 20.6 µM | Potency [2] > 46 µM | outcome [4]
active: Potency [3] 10 µM

COc1cc2c(CCNC(C)=O)c[nH]c2cc1Cl
inactive: Potency [1] > 46 µM | Potency [2] > 46 µM | Potency [3] | outcome [4]

COc1ccc(/C=C/C(=O)Nc2ccccc2C(=O)O)cc1OC
inactive: Potency [1] > 20.6 µM

CC(C)(C=O)Cc1cc(C(C)(C)C)c(O)c(C(C)(C)C)c1
inactive: Potency [1] > 46 µM | Potency [2] > 46 µM | Potency [3] | outcome [4]

Oc1ccccc1O
inactive: Potency [1] > 46 µM | Potency [2] > 46 µM | Potency [3] | Potency [6] | activity change, negative = cytotoxicity [9] -24.1% | Potency [10] | outcome [4] | Potency [11] | Potency [12] | outcome [13] | outcome [15] | outcome [16] | Potency [17] | Potency [18] | caspase-3 activation [20] 7.91%
active: Potency [8] 10 µM

CC(C)Cc1ccc([C@H](C)C(=O)O)cc1
inactive: Potency [1] > 46 µM and > 20.6 µM | Potency [2] > 46 µM and > 20.6 µM | Potency [3] | outcome [4]

CCCSc1ccc2nc(NC(=O)OC)[nH]c2c1
inactive: Potency [1] > 20.6 µM | Potency [2] > 20.6 µM | Potency [3] | outcome [4]

C[C@@H](NC(=O)/C(C#N)=C/c1ccc(O)c(O)c1)c1ccccc1
inactive: Potency [1] > 46 µM | Potency [2] > 46 µM
active: Potency [3] 12.6 µM
